Bioassay records (PubChem BioAssay)
IkB sig inh = suppresses IkB signaling in ABC-DLBCL reporter cells | ABC-DLBCL IkBa-CBG/CBR dual luciferase ratio, 4 h; response scale: scaled: untreated 0%, proteasome inhibitor 100% | Potency, µM (series often up to 57.1 µM), for the others: at the top dose IkBa stabilization activation | 110,000 compounds, 0.04% hits | AID 445; active means well fitted curve in the direction sought with a large enough effect in the signal ratio, not every such curve was filed as active; inconclusive means small, poorly fitted or top-dose-only effect, or a change in a side signal; the % refers to the signal ratio;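 further: the direction sought is a rising ratio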
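Luminescence ratio of IκBα-fused green versus native red beetle luciferase in OCI-Ly3 cells, 4 h post-doxycycline with compound; red signal alone, scaled from basal (0%) to zero light (-100%), flagged nonspecific or cytotoxic effects.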
p53ts 32C tox = p53ts cell cytotoxicity, permissive temperature. H1299-p53A138V at 32C, ATP luminescence viability, 24 h. Potency, µM (top dose mostly 46.1 µM), inactives show top-dose activity change, negative = cytotoxicity, usual class: cytotoxic. 130,000 compounds, 0.93% hits. AID 924;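 further: 0% = DMSO and -100% = full killing by reference compound; nearly all actives have a fitted effect of over 55% in size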
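H1299-p53 A138V cells (temperature-sensitive p53) exposed 24 h to up to 46 uM compound at 32C, where p53 is wild-type in conformation. Viability read as ATP luminescence and normalised to DMSO and 100 uM tamoxifen. AC50 fitted with the Hill equation.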
p53ts 39C tox = kills p53ts cells at the nonpermissive temperature. H1299-p53A138V viability at 39C, ATP luminescence, 24 h. Potency, µM (series often up to 46.1 µM), for inactives: at the top dose activity change, negative = cell killing, usual class: cytotoxic. 130,000 compounds, 1.5% hits; further: on the % scale 0 is the no-effect control and ±100 the full control effect; nearly all actives have a fitted effect of over 55% in size
Imprint erasure = genomic imprint erasure induction | mouse ES Peg3-LacZ reporter, beta-gal luminescence, 40 h | Potency, µM (top dose mostly 60.7 µM), for the others: at the highest dose activity change, positive = activation, hits mostly activators | 110,000 compounds, 0.02% hits
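Gelatin-coated wells received 300 freshly trypsinized female ES cells with a Peg3LacZ-Neo reporter on the maternal allele, then incubated 40 hours at 37C. BetaGlo was added for 5 minutes at room temperature before a single luminescence read.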
* = called active by the depositor; ? = inconclusive; · = no result shown; [ ] = another dose, or the depositor's remark. Shown are actives, neighbours in structure and some others; about 1.7% of the full set was active somewhere. Unless noted, the call rests on the fitted dose curve; in most records, active means well fitted curve in the direction sought with a large enough effect; inconclusive means small, poorly fitted or top-dose-only effect, or another doubt; inactive means no such curve, though single readings can be large; an effect the other way counts as inactive or inconclusive. Potency means the concentration at half of the fitted maximal effect.

SMILES	IkB sig inh	p53ts 32C tox	p53ts 39C tox	Imprint erasure
Cc1nc(-c2ccccc2)sc1-c1ccc(SCC(=O)Nc2cccc(C(F)(F)F)c2)nn1	0%	-9%	10µM*	-15%[10.9 µM]
CC(C)c1ccc(/C(C(=O)O)=C(\O)C(=O)O)cc1	1%[11.4 µM]	-20%[9.22 µM]	-20%[9.22 µM]	-10%[10.9 µM]
O=C(CC(c1ccccc1)c1cc(Br)ccc1O)NCC1(c2ccccc2)CCCC1 (configuration not stated)	?	?	10µM*	-4%[10.9 µM]
O=C(Nc1ccc2nc(SCC(=O)N3CCc4ccccc43)sc2c1)c1cccc(F)c1	0%	3%	-20%	-18%[10.9 µM]
Cc1cc(O)c(CN2CCN(c3ccccc3)CC2)c2oc(=O)cc(C)c12	0%	-4%	-5%	-14%[10.9 µM]
COc1ccc(CNC(=O)c2cc3cc(OC)ccc3oc2=O)cc1	-2%	10%	-22%	5%[10.9 µM]
COc1cccc(NC(=O)CSc2nnc(NC(=O)NC3CCCCC3)s2)c1	?	11µM*	13µM*	?
COc1ccc(OC)c(S(=O)(=O)Nc2ccc(C(N)=O)cc2)c1	3%	7%	10%	0%
Cc1ccc(-c2nc3nc4ccccc4nc3n2Cc2ccco2)cc1	?	13µM*	13µM*	4%
Cc1ccc2cc3cc(C(=O)N4CC(C)CC(C)C4)oc3nc2c1 (configuration not stated)	?	-2%	-18%	-19%
CN(C)c1ccc(-c2cncnc2-n2ccnc2)cc1	-2%[11.4 µM]	3%	-10%	?
N#CCCn1c(=O)c(-c2cccs2)nc2cnc(N3CCOCC3)nc21	-2%[11.4 µM]	-2%	7%	-5%
COc1ccc2c(c1)sc(N)[n+]2Cc1cc(C)cc2cccnc12	·	-9%	11µM*	·
O=C(CC1(O)C(=O)N(CCc2ccccc2)c2ccc(Br)cc21)c1ccccc1 (configuration not stated)	?	-29%	?	-14%[10.9 µM]
N#CC(Cc1ccc(O)c(O)c1)C(=O)N1CCc2ccccc21 (configuration not stated)	·	·	·	-26%
Cc1ccccc1NC(=O)Cn1c(=O)n(CCCCCC(=O)NCc2ccccc2Cl)c(=O)c2sccc21	22%	-27%	-22%	15%[10.9 µM]
CCc1nnc(NC(=O)c2nc(SCc3ccccc3F)ncc2Cl)s1	?	4%	-18%	-6%[10.9 µM]
COc1ccc(-c2nc3nc(C)cc(Nc4cccc(C(F)(F)F)c4)n3n2)cc1	0%	10%	-19%	-3%[10.9 µM]
Cc1nn2cc(-c3ccccc3)nc2s1	?	10µM*	10µM*	-86%
CN=c1scc(C)n1/N=C/c1ccc(O)cc1O	?	5µM*	5µM*	-81%
CCOC(=O)c1[nH]c2ccc(OC)cc2c1NC(=S)N1CCN(c2cccc(C)c2C)CC1	·	11µM*	?	·
COc1cccc(NS(=O)(=O)c2ccc3[nH]c4c(c3c2)CCCCCC4)c1	?	14%	20µM*	-11%[10.9 µM]
CCC(=O)n1nc(-c2ccco2)nc1SCc1ccccc1	2%	?	?	-7%
COc1cccc(C(=O)Cn2c(=N)n(C)c3ccccc32)c1	?	3.2µM*	5µM*	-83%
O=C(O)c1ccncc1.O=C(O)c1ccncc1.[Cl][Pt]([Cl])([Cl])[Cl]	-2%[11.4 µM]	-1%[9.22 µM]	13%[9.22 µM]	-2%[10.9 µM]
SMILES	IkB sig inh	p53ts 32C tox	p53ts 39C tox	Imprint erasure
COC(=O)NC(/C(C(=O)OC)=C(\C)NCc1ccccc1)c1ccc2ccccc2c1 (configuration not stated)	·	-8%[9.22 µM]	3%[9.22 µM]	·
COc1cccc(C(=O)Nc2ccc(NC(=O)C(C)(C)C)cn2)c1	2%	4µM*	3.2µM*	-83%
COc1cccc(NC(=O)CSc2nnc(-c3cc(C)n(-c4ccccc4)c3C)o2)c1	?	-23%	20µM*	-61%
Cc1[nH]c2ccccc2c1C1(O)C(=O)N(Cc2ccccc2)c2ccc(Br)cc21 (configuration not stated)	?	-20%	13µM*	-10%[10.9 µM]
Clc1ccc(-n2ncc3c(NC4CCCC4)ncnc32)cc1	?	13µM*	16µM*	-14%[10.9 µM]
Cc1ccc(C(=O)CC2(O)C(=O)N(CCc3ccccc3)c3ccc(Cl)cc32)cc1 (configuration not stated)	?	?	16µM*	-12%[10.9 µM]
CO[C@@H]1/C=C\O[C@]2(C)Oc3c(C)c(O)c4c(O)c(c(/C=N\N5CCN(C)CC5)c(O)c4c3C2=O)NC(=O)/C(C)=C\C=C/[C@H](C)[C@H](O)[C@H](C)[C@H](O)[C@H](C)[C@H](OC(C)=O)[C@@H]1C	-1%[11.4 µM]	·	·	·
ClC1=C(Cl)C(Cl)(Cl)C(Cl)=C1Cl	5%	-2%[1.84 µM]	3%	6%
Cc1ccc(Cn2c(C(=O)Nc3cccc(Cl)c3)cc3sccc32)cc1	?	-9%	-11%	-4%[10.9 µM]
CCCc1nc2ccccc2c(=O)n1/N=C/c1ccc(O)cc1	4%	12%	-7%	-13%
CCc1nnc(NC(=O)c2nc(S(=O)(=O)Cc3ccc(C)cc3)ncc2Cl)s1	?	16µM*	6.3µM*	-31%[10.9 µM]
COc1ncc2nc(-c3cccs3)c(=O)n(-c3ccccc3)c2n1	-3%[11.4 µM]	-2%	0%	·
COc1cccc(Cn2c(=O)c(C)nc3cnc(OCc4ccccc4)nc32)c1	1%[11.4 µM]	5%	-6%	·
COC(=O)c1cccc(NC(=O)c2nsc3ccccc23)c1	6%	2.5µM*	6.3µM*	-74%[10.9 µM]
Oc1cc(O)cc(/C=C\c2ccc(O)c(O)c2)c1	3%	13µM*	?	·
Oc1ccccc1-c1nc(-c2cccs2)c(-c2cccs2)[nH]1	?	?	25µM*	-12%[10.9 µM]
Oc1ccc(/C=C\c2cc(O)cc(O)c2)cc1	0%	7.9µM*	7.9µM*	-70%
CCc1ccc(-c2nc(CN3CCC(C(=O)NCCN(CC)c4ccccc4)CC3)c(C)o2)cc1	1%	-1%	-4%	?
COc1ccc(Cl)cc1NC(=O)CSc1nnc2[nH]c(=O)cc(-c3ccccc3)n12	?	?	3.2µM*	-4%[10.9 µM]
COCCn1c(=O)c(-c2cc(F)cc(F)c2)nc2cnc(OC)nc21	-1%[11.4 µM]	-11%	4%	·
O=C(Nc1nsc(-c2ccccc2)n1)c1cccs1	?	4µM*	5µM*	-76%
O=S(=O)(Nc1ccc(Br)cc1)c1ccc2nc(-c3ccccc3)[nH]c2c1	?	10%	?	-12%[10.9 µM]
CN1CCN(c2ncc3nc(-c4ccccc4)c(=O)n(Cc4ccc(F)cc4)c3n2)CC1	1%[11.4 µM]	-5%	-4%	·
O=C(NCc1ccccc1)c1ccc(Cc2nc3ccccc3[nH]2)cc1	·	-5%	-10%	·
Cc1ccc(OCC(O)Cn2c(=N)n(CCN3CCCCC3)c3ccccc32)cc1 (configuration not stated)	?	-12%	13µM*	-23%
Cc1ccc(S(=O)(=O)Nc2cccc(-c3ccc(N4CCC(C)CC4)nn3)c2)s1	?	13µM*	4µM*	-10%[10.9 µM]
CCc1ccc2nc(N3CCC(C(=O)O)CC3)sc2c1	?	6.3µM*	6.3µM*	-10%[10.9 µM]
CCOc1ccc(S(=O)(=O)Nc2cccc(-c3ccc(N4CCC(C)CC4)nn3)c2)cc1	2%	10µM*	10µM*	-8%[10.9 µM]
